Compound activity deposited in PubChem by National Center for Advancing Translational Sciences (NCATS).
L3MBTL1 block = qHTS Assay for the Inhibitors of L3MBTL1; Lethal(3)malignant brain tumor-like protein 1 (Homo sapiens), Q9Y468; AlphaScreen L3MBTL1–H3K9me1 peptide binding; Potency, µM (highest dose often 57.1 µM), for inactives: at the highest dose activity, negative = inhibition, hits mostly inhibitors; 230,000 compounds, 0.66% hits; AID 485360, 2010; further: on the % scale 0 is the no-effect control and ±100 the full control effect; nearly all actives have a fitted effect of over 60% in size
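Displacement of a biotinylated histone H3(1-15) peptide monomethylated at Lys9 (75 nM) from L3MBTL1 (50 nM) was measured by AlphaScreen after a 30 min room-temperature compound incubation; cefsulodin titration served as intraplate control.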
HP1b chromo inh = HTS for Inhibitors of HP1-beta Chromodomain Interactions with Methylated Histone Tails; Chromobox protein homolog 1 (Homo sapiens), P83916; AlphaScreen HP1-beta / biotin-H3K9me3 peptide binding; Potency, µM (series often up to 114 µM), without a hit: top-dose activity change, negative = inhibition, most hits filed as inhibitors; 390,000 compounds, 0.56% hits; further: nearly all actives have a fitted effect of over 70% in size
Target sequence (P83916 whole entry, looked up): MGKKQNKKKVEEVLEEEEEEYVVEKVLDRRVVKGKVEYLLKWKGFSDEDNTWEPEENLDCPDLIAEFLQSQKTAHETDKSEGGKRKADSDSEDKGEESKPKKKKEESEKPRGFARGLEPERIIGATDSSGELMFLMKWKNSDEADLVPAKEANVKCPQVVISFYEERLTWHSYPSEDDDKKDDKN
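HP1-beta protein (50 nM final) preincubated 30 min at room temperature with biotinylated H3(1-18)K9me3 peptide (50 nM) in PBS pH 7.4, 0.01% Tween-20, then compound added for 30 min. AlphaScreen streptavidin donor/nickel chelate acceptor beads (10 ug/mL final), 30 min dark, luminescence read.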
BAZ2B inh = qHTS Assay for Inhibitors of BAZ2B; AlphaScreen BAZ2B-H3K14Ac peptide displacement; Potency, µM (highest dose often 114 µM), for inactives: at the top dose activity change, negative = inhibition, usual class: inhibitors; 360,000 compounds, 4.4% hits; further: on the % scale 0 is the no-effect control and ±100 the full control effect; nearly all actives have a fitted effect of over 60% in size
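AlphaScreen displacement of biotin-H3(5-23)K14Ac peptide (50 nM final) from BAZ2B (50 nM final) in PBS pH 7.4, 0.01% Tween-20; complex preformed 30 min RT, then compounds (top 110 uM) 30 min RT, beads 20 min dark.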
G9a inh = qHTS Assay for Inhibitors of Histone Lysine Methyltransferase G9a. Histone-lysine N-methyltransferase EHMT2 (Homo sapiens), Q96KQ7. G9a H3K9 monomethylation, AlphaScreen, 2 h. Potency, µM (doses to about 102 µM), for inactives: at the top dose activity, negative = inhibition, most hits filed as inhibitors. 350,000 compounds, 8.8% hits; further: on the % scale 0 is the no-effect control and ±100 the full control effect; nearly all actives have a fitted effect of over 75% in size
Target sequence (Q96KQ7 913-1193 limits assumed): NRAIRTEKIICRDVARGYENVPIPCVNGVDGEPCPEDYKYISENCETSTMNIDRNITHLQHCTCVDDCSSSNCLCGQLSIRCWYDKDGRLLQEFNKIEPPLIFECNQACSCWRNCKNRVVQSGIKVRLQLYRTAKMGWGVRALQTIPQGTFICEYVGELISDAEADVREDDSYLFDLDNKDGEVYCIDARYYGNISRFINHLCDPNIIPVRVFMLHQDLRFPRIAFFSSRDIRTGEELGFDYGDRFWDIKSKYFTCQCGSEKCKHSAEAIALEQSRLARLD
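G9a (20 nM) was preincubated 15 min with compound, then reacted 2 h at room temperature with 500 nM biotin-H3K9 peptide and 20 µM SAM. Monomethyl-H3K9 detected by AlphaScreen using anti-H3K9me1 antibody.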
JMJD2A Tudor inh = qHTS Assay for Inhibitors of JMJD2A-Tudor Domain | Lysine-specific demethylase 4A (Homo sapiens), O75164 | AlphaScreen JMJD2A-Tudor / H3K4me3 peptide binding | Potency, µM (titrated, usually from 114 µM), for the others: top-dose activity change, negative = inhibition, hits mostly inhibitors | 390,000 compounds, 4.4% hits; further: on the % scale 0 is the no-effect control and ±100 the full control effect; nearly all actives have a fitted effect of over 50% in size
Numbers without * were called inactive; ? = inconclusive; nt = no result shown; [ ] = remark or other dose. An excerpt weighted towards active compounds, which were near 11% of everything screened. The call rests on the fitted dose curve; in most records, active means well fitted inhibition curve with a large enough effect; inconclusive means small, poorly fitted or top-dose-only effect; inactive means no such curve, though single readings can be large or run the other way. Potency means the concentration at half of the fitted maximal effect.

SMILES	L3MBTL1 block	HP1b chromo inh	BAZ2B inh	G9a inh	JMJD2A Tudor inh
NCCCC[C@@H]1NC(=O)[C@H](CCC(=O)O)NC(=O)c2cc([N+](=O)[O-])cc(I)c2SC[C@@H](C(=O)NCC(N)=O)NC1=O	7%	24%	?	3.2µM*	22µM*
CC1C(=O)OC2C1CCC1(C)CCC(=O)C(C)C21 (centres undefined)	nt	51%	13%	22µM*	50µM*
CCOc1cccc(CC(=O)N2CCc3c([nH]c4ccccc34)C2c2ccc(C)cc2)c1OCC (centres undefined)	nt	-1%[57 µM]	-31%	?	?
C=CCn1c(=O)c(C(=O)NCCNCC)c(O)c2ccccc21	1%	39%	?	?	-20%
Cc1ccc2c(c1)C(c1ccccc1)N(C(=O)c1ccccc1F)CC(=O)N2 (centres undefined)	nt	20%	-9%	-38%[59 µM]	-18%
CCOC(=O)C1=C(C)NC(=O)NC1c1c(O)ccc2ccccc12 (centres undefined)	nt	20%	14%	-8%	-19%
Cc1nnsc1-c1nc2ccccc2[nH]1	0%	61%	nt	28µM*	-2%
CSCCC(NC(=O)COc1ccccc1)C(=O)N1CCOCC1 (centres undefined)	-2%	31%	-1%	45%[12.7 µM]	-16%
O=C(NN1CCCCC1)c1cccc2ccccc12	8%	24%	-1%	-2%	-25%
COC(=O)c1c(NC(=O)C2(C)Cc3ccccc3C(=O)O2)sc2c1CCCC2 (centres undefined)	-7%	?	-29%	20µM*	-20%
COC(=O)c1ccc(Oc2cc(C)nc(Cl)n2)cc1	3%	42%	-23%	19%	-5%
Clc1ccc(CCNc2nc3ccccc3c3nc(-c4ccccc4)nn23)cc1	nt	35%	5%	5%[59 µM]	9%
Cc1ccc2nc3sc(C(=O)Nc4ccc(F)cc4)cc3cc2c1	-2%	16%[57 µM]	?	-50%[12.7 µM]	40µM*
COC(=O)c1ccc(C2C(C(=O)c3cc4ccccc4o3)=C(O)C(=O)N2c2cc(C)on2)cc1 (centres undefined)	nt	-8%[57 µM]	-22%	45µM*	?
CCN1/C(=C/C=C/c2sc3ccccc3[n+]2CC)Sc2ccccc21	28µM*	26%	14µM*	?	-1%
CCCN1C(C(=O)c2ccccc2)=C(OC(=O)C(C)(C)C)c2ccccc2S1(=O)=O	nt	47%	-24%	-7%[59 µM]	-22%
COC1CCCCC1Nc1cccc(SC)c1 (centres undefined)	-2%	15%	-18%	?	-23%
CCOC(=O)c1ccc2ncc(C(=O)OCC)c(Nc3ccc(N4CCOCC4)cc3)c2c1	?	?	14µM*	?	40µM*
C(=N\N=C\c1ccccn1)/c1ccccn1	nt	59%	50µM*	2%	?
CCOC(=O)c1cc(=O)n(-c2ccc(Cl)cc2C)[nH]1	5%	18%	-29%	13µM*	-16%
O=C(CN1Cc2ccccc2C1=O)Nc1cc(F)ccc1F	nt	35%	0%	-10%[59 µM]	-14%
O=C(c1cc(-c2ccco2)nc2ccccc12)N1CCN(c2ccc(F)cc2)CC1	-18%	-14%	50µM*	?	56µM*
CCCn1nnnc1NCc1ccccc1OCC	?	27%	2%	35µM*	-9%
O=C(c1ccccc1)c1ccc(OCC(O)CNCc2ccc(Cl)cc2)cc1 (centres undefined)	nt	?	56µM*	?	20µM*
[O-]c1c[n+](-c2ccc(-[n+]3cc([O-])on3)cc2)no1	?	?	50µM*	-123%[59 µM]	?
SMILES	L3MBTL1 block	HP1b chromo inh	BAZ2B inh	G9a inh	JMJD2A Tudor inh
CC(=O)N1CCC2(CC1)C/C(=N\NC(=S)Nc1ccccc1F)c1cc(O)ccc1O2	nt	?	-33%	16µM*	?
COc1ccc2[nH]c(=O)c(CN(c3ccccc3OC)S(=O)(=O)c3ccccc3)cc2c1	-4%	37%	-32%	56µM*	-21%
COc1ccc(CC2(C)OC(c3ccc(C)c([N+](=O)[O-])c3)=NN2C(C)=O)cc1 (centres undefined)	-26%	71µM*	-37%	?	79µM*
O=C(/C=C/c1ccc(O)c(O)c1)c1ccc(S(=O)(=O)N2CCCCCC2)cc1	?	40µM*	35µM*	5µM*	?
COC(=O)c1c(N)n(-c2ccc(N3CCOCC3)cc2)c2nc3ccccc3nc12	-10%	nt	?	10µM*	nt
Cc1ccc(S(=O)(=O)CCC(=O)Nc2sccc2C(N)=O)cc1	?	14%[57 µM]	nt	nt	-28%
CN1CCN(c2nnc(-c3ccc(Cl)cc3)c3ccccc23)CC1	nt	15%	8%	4%[2.33 µM]	-12%
CCOC(=O)c1cc2c(ccn2C)n1CC(=O)N1CCN(c2ccccc2)CC1	-5%	14%	-5%	?	-20%
O=C(O)c1cccc(S(=O)(=O)Nc2ccc(N3CCCCC3)cc2)c1	-6%	10%	nt	nt	-21%
COC(=O)C(Cc1ccccc1)NC(=O)c1cc(=O)[nH]c2ccccc12 (centres undefined)	-5%	12%	-26%	2%	-13%
Cc1ccc(C(=O)CCS(=O)(=O)c2ccc(Br)cc2)cc1	nt	31%	4%	28%	-18%
COc1ccc2sc(N(CCCN(C)C)C(=O)c3ccc(S(=O)(=O)N4CCCC4)cc3)nc2c1	-7%	11%	-15%	?	-23%
CN1CCN(CC(=O)NN(Cc2ccccc2)c2ccccc2)CC1	nt	?	-2%	nt	7.9µM*
CCOC(=O)N1CCC(N2CCN(C3CCCC3)C(CCO)C2)CC1 (centres undefined)	-1%	14%	10%	-1%[59 µM]	-14%
CCc1ccc2oc(-c3cc(NC(=O)C(C)C)cc(C)c3O)nc2c1	nt	12%	-8%	-3%[59 µM]	-5%
Cc1cc(SCC(=O)Nc2ccc(C(F)(F)F)cc2)nc(=O)[nH]1	nt	-2%	0%	-1%[59 µM]	-6%
CCOc1cc(/C=C2\SC(=S)N(C(C(=O)O)c3ccccc3)C2=O)ccc1O (centres undefined)	-12%	?	-20%	45µM*	-22%[11.4 µM]
Cc1ccc(S(=O)(=O)NC(C(=O)Oc2ccc3ccc(=O)oc3c2)c2ccccc2)cc1 (centres undefined)	9%	37%	1%	7.9µM*	-12%
CC1(C)CC(=O)C(N=Nc2ccc(Br)cc2)=C(O)C1	-10%	-3%	-28%	-27%	-10%
Cc1cccc(NC(=O)c2cc3c(=O)n4cccc(C)c4nc3s2)c1C	nt	26%	3%	5%[59 µM]	-17%
